Among all 310,000 compounds or so, about 14,000 (4.5%) showed an effect of 50% or more. Effects have a minus sign here. Many of the other results were omitted from the sample, so strong results are more common in it than they were.
These compounds were tested against human ether-à-go-go-related gene (hERG) potassium channel (human, UniProt Q12809) (assay: primary screen, population patch clamp on CHO cells stably expressing hERG; higher = less effect of the substance).
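Also: peak tail current of the secondary pulse compared with the same well before compound.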

human ether-à-go-go-related gene (hERG) potassium channel, sequence (Q12809 whole entry, looked up): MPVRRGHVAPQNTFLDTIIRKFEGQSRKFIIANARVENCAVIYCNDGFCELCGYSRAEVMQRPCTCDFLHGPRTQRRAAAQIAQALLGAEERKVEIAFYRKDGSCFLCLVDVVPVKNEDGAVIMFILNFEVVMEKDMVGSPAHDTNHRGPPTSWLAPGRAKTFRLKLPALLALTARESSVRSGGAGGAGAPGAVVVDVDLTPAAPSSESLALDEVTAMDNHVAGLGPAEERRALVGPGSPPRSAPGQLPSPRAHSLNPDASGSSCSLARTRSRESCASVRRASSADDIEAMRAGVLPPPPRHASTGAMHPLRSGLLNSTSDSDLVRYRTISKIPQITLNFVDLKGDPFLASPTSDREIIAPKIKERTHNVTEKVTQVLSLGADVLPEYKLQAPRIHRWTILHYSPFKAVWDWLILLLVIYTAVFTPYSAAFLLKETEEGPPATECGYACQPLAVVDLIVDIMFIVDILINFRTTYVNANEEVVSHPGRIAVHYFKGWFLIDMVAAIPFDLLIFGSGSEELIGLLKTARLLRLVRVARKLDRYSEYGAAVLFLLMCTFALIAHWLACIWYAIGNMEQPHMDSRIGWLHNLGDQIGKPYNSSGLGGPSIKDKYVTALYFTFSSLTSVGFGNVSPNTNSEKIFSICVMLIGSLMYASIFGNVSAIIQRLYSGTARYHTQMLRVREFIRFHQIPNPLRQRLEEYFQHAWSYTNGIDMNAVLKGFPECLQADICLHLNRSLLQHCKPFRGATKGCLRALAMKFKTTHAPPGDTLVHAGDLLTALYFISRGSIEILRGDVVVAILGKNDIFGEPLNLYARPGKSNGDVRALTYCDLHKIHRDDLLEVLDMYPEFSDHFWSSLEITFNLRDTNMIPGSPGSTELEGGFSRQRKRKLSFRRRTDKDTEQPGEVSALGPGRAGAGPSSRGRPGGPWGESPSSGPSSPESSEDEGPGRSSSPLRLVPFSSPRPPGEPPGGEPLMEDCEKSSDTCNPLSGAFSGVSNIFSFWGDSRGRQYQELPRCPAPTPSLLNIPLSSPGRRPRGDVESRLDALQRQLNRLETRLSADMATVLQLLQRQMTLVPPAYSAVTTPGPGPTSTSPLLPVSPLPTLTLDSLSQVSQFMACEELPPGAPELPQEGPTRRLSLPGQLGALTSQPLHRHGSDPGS

SMILES	hERG current change (%, negative = inhibition) at 10uM
O=C(Cn1cncn1)N/N=C/c1cccc(Cl)c1	16.3%
Nc1ccc(C(=O)OCC(=O)N2CCc3ccccc3C2)cc1[N+](=O)[O-]	-21.1%
COc1ccccc1N1CCN(CC(C)N(C(=O)C2CCCCC2)c2ccccn2)CC1 (stereo not drawn)	-67.9%
COc1ccc(S(=O)(=O)N2CCOCC2)cc1NC(=O)c1sccc1C	-3.22%
CN(CCC#N)C(=O)c1cc2c(s1)-c1ccccc1SC2	-8.88%
O=C(c1cccc(F)c1)N1CCN(c2ccc([N+](=O)[O-])c(N3CCCCC3)c2)CC1	-6.87%
COc1ccc(NC(=O)NCc2ccc3c(c2)OCO3)c(OC)c1	11.5%
O=C(c1cccc(S(=O)(=O)N2CCCCCC2)c1)N1CCN(c2ccccc2F)CC1	-58%
O=[N+]([O-])c1ccc2c(c1)C(N1CCOCC1)/C(=C/COc1ccc(Cl)cc1Cl)O2 (stereo not drawn)	-1.06%
COC(=O)c1cc(NC(=O)c2cccnc2)ccc1N1CCOCC1	13.9%
CCOc1nc(CC(C)C)c2c(c1C#N)CC(C)(C)OC2	1.14%
Cc1nc2ccn(Cc3ccccc3)c(=O)c2cc1C(=O)N1CCN(c2ccc(F)cc2)CC1	-78.5%
Cc1ccccc1N(C(=O)CNC(=O)c1ccco1)C(C(=O)NC1CCCCC1)c1cccnc1 (stereo not drawn)	14.3%
Cc1ccc(-c2c(C)sc3nc(CN4CCN(CC(=O)NC5CC5)CC4)[nH]c(=O)c23)cc1	-71.5%
CC(NCc1ccc2c(c1)OCO2)c1ccccc1.Cl (stereo not drawn)	10.4%
CC(=O)Nc1ccc2c(c1)OCCOCCOc1cc(NC(C)=O)ccc1OCCOCCOCCO2	-2.81%
CCOc1c(OC(C)=O)ccc(/C=C/c2ccc3cccc(OC(C)=O)c3n2)c1[N+](=O)[O-]	-4.23%
Clc1ccc(-c2csc(N/N=C/c3cccnc3)n2)c(Cl)c1	-11.9%
CCCCSCCCNC(=O)CCCN1C(=O)c2ccccc2Sc2ncccc21	-27.6%
c1ccc2c(c1)ncn2-c1ccc(-c2ccnc3ncnn23)cc1	-68%
CCO[C@H]1OC(C(=O)N2CCN(Cc3ccccc3)CC2)=C[C@@H](c2cn(C(C)=O)c3ccccc23)[C@@H]1CCCO	-54%
O=C1c2ccccc2C(=O)N1CCCn1ccnc1	17.1%
CCCCCCn1c(C(C)NC(=O)c2ccco2)nc2ccccc21 (stereo not drawn)	-59.9%

SMILES	hERG current change (%, negative = inhibition) at 10uM
O=C(c1ccc(Br)cc1)N1CCC2(CC1)NCCc1[nH]cnc12	-65.8%
COc1ccc(/C=C/C(=O)N(Cc2ccccc2)c2ccccn2)cc1OC	-76.6%
COCCCN(C(C)=O)c1nc(-c2ccc(OC)cc2)cs1	-16.5%
CC1CCCCN1C(=O)/C(=C\c1ccccc1)c1ccccc1 (stereo not drawn)	-17.4%
COc1ccc(C[C@H]2NC[C@H](O)[C@H]2OC(C)=O)cc1	5.98%
O=C(NCc1ccco1)C1CC(=O)N(c2ccc(O)cc2)C1 (stereo not drawn)	-10.2%
NC(=O)c1ccc(C(F)(F)F)n(Cc2c(Cl)cccc2Cl)c1=O	25.1%
CNC(=O)COc1coc(CN2CCN(C(=O)c3ccco3)CC2)cc1=O	7.13%
O=[N+]([O-])c1ccc(-c2ccccc2)c([As](=O)(O)O)c1	11.9%
COc1ccc(N2CCN(C(=S)NCc3ccccc3)CC2)cc1	15.3%
O=C(C1CCC(CNS(=O)(=O)c2ccccc2)CC1)N1CCCCC1 (stereo not drawn)	-1.89%
COc1ccc(OC)c(-c2cc(C(=O)N/N=C(\C)c3cccnc3)c3ccccc3n2)c1	-65.5%
OC(CN1CCN(Cc2ccccc2)CC1)c1ccc(Br)cc1 (stereo not drawn)	-67.9%
Cc1cc(C)c2nc(-c3ccccn3)cc(C(=O)Nc3cc(C)on3)c2c1	10.4%
COC(=O)c1scc(C)c1NC(=O)CC1NCCNC1=O (stereo not drawn)	11.9%
CCCn1c(NCc2ccc(C)o2)nc2ccccc21	-24.1%
CCN(CC)CCCCN1c2ccccc2Sc2ccccc21.Cl	-61.7%
CCc1cc(=O)oc2c3c(cc(OCC(=O)NCCCn4ccnc4)c12)OC(C)(C)CC3	-51.1%
O=C(Nc1cccc(-c2nc3ccccc3[nH]2)c1)c1ccco1	-16.9%
CCc1nnc(NC(=O)CSc2nnc3ncccn23)s1	19.2%
CCc1cc(C(=O)c2ccc(OC)cc2)c(NC(=O)CN2CCN(C)CC2)s1	-71.3%
CCN(CC)C(=O)c1csc(Nc2cccc3ccccc23)n1	-16.9%

Source: paper PMC4336329 (PLoS ONE, 2015)
